# Measured values: publication PMC5540273 (PLoS ONE, 2017)
# Several values for one entry are separate records, joined by “and”; a condition that tells them apart may be missing. Equal values may be shown once. Read-outs that look alike come from different tables or passages of the source.
# What was measured:
# [1] = test system: EPHA3; settings: concentration: 1 μM, replicates: in singlicate, n = 1
# [2] = test system: EPHA4; settings: concentration: 1 μM, replicates: in singlicate, n = 1
# [3] = test system: EPHA5; settings: concentration: 1 μM, replicates: in singlicate, n = 1
# [4] = test system: EPHA6; settings: n = 1
# [5] = test system: EPHA7; settings: concentration: 1 μM, replicates: in singlicate; n = 1
# [6] = test system: EPHA8; settings: concentration: 1 μM, replicates: in singlicate; n = 1
# [7] = test system: EPHB1; settings: concentration: 1 μM, replicates: in singlicate, n = 1
# [8] = test system: EPHB2; settings: concentration: 1 μM, replicates: in singlicate, n = 1
# [9] = test system: EPHB3; settings: concentration: 1 μM, replicates: in singlicate; n = 1
# [10] = test system: EPHB4; settings: concentration: 1 μM, replicates: in singlicate; n = 1
# [11] = test system: EPHB6; settings: concentration: 1 μM, replicates: in singlicate, n = 1
# [12] = test system: ERBB2; settings: concentration: 1 μM, replicates: in singlicate, n = 1
# [13] = test system: ERBB3; settings: concentration: 1 μM, replicates: in singlicate, n = 1
# [14] = test system: ERBB4; settings: concentration: 1 μM, replicates: in singlicate, n = 1
# [15] = test system: T1, ERK1; settings: concentration: 1 μM, replicates: in singlicate, n = 1
# T1 construct: gene MAPK3
# [16] = test system: T2, ERK2; settings: concentration: 1 μM, replicates: in singlicate, n = 1
# T2 construct: gene MAPK1
# [17] = test system: T3, ERK3; settings: concentration: 1 μM, replicates: in singlicate, n = 1
# T3 construct: gene MAPK6
# [18] = test system: T4, ERK4; settings: concentration: 1 μM, replicates: in singlicate; n = 1
# T4 construct: gene MAPK4
# [19] = test system: T5, ERK5; settings: concentration: 1 μM, replicates: in singlicate, n = 1
# T5 construct: gene MAPK7
# [20] = test system: T6, ERK8; settings: concentration: 1 μM, replicates: in singlicate, n = 1
# T6 construct: gene MAPK15
# [21] = concentration: 1 μM, replicates: in singlicate
# 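Further: KINOMEscan kinase panel screen.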
compound,measurement,setting,value
Cc1nnc(-c2ccc3occ(-c4ccc(C(C)O)cc4)c3c2)o1 (stereo not drawn),%Inh,[1],0%
same,%Inh,[2],30%
same,%Inh,[3],0%
same,%Inh,[4]; [21],52%
same,%Inh,[5],3%
same,%Inh,[6],0%
same,%Inh,[7],9%
same,%Inh,[8],15%
same,%Inh,[9],12%
same,%Inh,[10],13%
same,%Inh,[11],15%
same,%Inh,[12],0%
same,%Inh,[13],9%
same,%Inh,[14],0%
same,%Inh,[15],0%
same,%Inh,[16],0%
same,%Inh,[17],15%
same,%Inh,[18],10%
same,%Inh,[19],7%
same,%Inh,[20],31%
CC(C)(C)n1cnc2c(N)ncnc21 [SKF-97359],%Inh,[1],0%
same,%Inh,[2],0%
same,%Inh,[3],0%
same,%Inh,[4]; [21],0%
same,%Inh,[5],0%
same,%Inh,[6],7%
same,%Inh,[7],0%
same,%Inh,[8],0%
same,%Inh,[9],0%
same,%Inh,[10],0%
same,%Inh,[11],0%
same,%Inh,[12],37%
same,%Inh,[13],17%
same,%Inh,[14],22%
same,%Inh,[15],0%
same,%Inh,[16],0%
same,%Inh,[17],10%
same,%Inh,[18],15%
same,%Inh,[19],4%
same,%Inh,[20],8%
CSc1ccc(-c2cc3ncnc(SCC(=O)O)c3s2)cc1,%Inh,[1],0%
same,%Inh,[2],5%
same,%Inh,[3],13%
same,%Inh,[4]; [21],6%
same,%Inh,[5],0%
same,%Inh,[6],0%
same,%Inh,[7],4%
same,%Inh,[8],0%
same,%Inh,[9],15%
same,%Inh,[10],18%
same,%Inh,[11],33%
same,%Inh,[12],22%
same,%Inh,[13],7%
same,%Inh,[14],0%
same,%Inh,[15],0%
same,%Inh,[16],19%
same,%Inh,[17],0%
same,%Inh,[18],14%
same,%Inh,[19],2%
same,%Inh,[20],18%
Cc1cn2c(=O)cc(N3CCOCC3)nc2n1Cc1cccc(Cl)c1Cl [GSK2334006],%Inh,[1],0%
same,%Inh,[2],19%
same,%Inh,[3],0%
same,%Inh,[4]; [21],10%
same,%Inh,[5],7%
same,%Inh,[6],21%
same,%Inh,[7],16%
same,%Inh,[8],7%
same,%Inh,[9],17%
same,%Inh,[10],19%
same,%Inh,[11],0%
same,%Inh,[12],20%
same,%Inh,[13],0%
same,%Inh,[14],33%
same,%Inh,[15],0%
same,%Inh,[16],13%
same,%Inh,[17],21%
same,%Inh,[18],0%
same,%Inh,[19],0%
same,%Inh,[20],24%
Nc1nc(-c2ccc3c(N)n[nH]c3c2)cc(N2CCCC2)n1 [GSK2227430],%Inh,[1],3%
same,%Inh,[2],5%
same,%Inh,[3],0%
same,%Inh,[4]; [21],6%
same,%Inh,[5],0%
same,%Inh,[6],6%
same,%Inh,[7],0%
same,%Inh,[8],0%
same,%Inh,[9],13%
same,%Inh,[10],10%
same,%Inh,[11],19%
same,%Inh,[12],0%
same,%Inh,[13],0%
same,%Inh,[14],8%
same,%Inh,[15],0%
same,%Inh,[16],0%
same,%Inh,[17],0%
same,%Inh,[18],24%
same,%Inh,[19],0%
same,%Inh,[20],0%
Cl.Nc1ncnc2occ(-c3ccc(NC(=O)Nc4cc(C(F)(F)F)ccc4F)cc3)c12 [SB-707548],%Inh,[1],76%
same,%Inh,[2],93.9%
same,%Inh,[3],91.5%
same,%Inh,[4]; [21],99.3%
same,%Inh,[5],98.9%
same,%Inh,[6],99.7%
same,%Inh,[7],96%
same,%Inh,[8],94.4%
same,%Inh,[9],94.7%
same,%Inh,[10],96%
same,%Inh,[11],98.6%
same,%Inh,[12],44%
same,%Inh,[13],24%
same,%Inh,[14],23%
same,%Inh,[15],0%
same,%Inh,[16],0%
same,%Inh,[17],0%
same,%Inh,[18],8%
same,%Inh,[19],12%
same,%Inh,[20],99.2%
Cl.Cl.Cl.Fc1ccc(-c2ncn(C3CCNCC3)c2-c2ccnc(Nc3ccccc3)n2)cc1 [SB-238039],%Inh,[1]; 1 µM,34% and 25%
same,%Inh,[2]; 1 µM,8% and 0%
same,%Inh,[3]; 1 µM,7% and 10%
same,%Inh,"[4]; concentration: 1 μM, replicates: in singlicate, 1 µM",18% and 0%
same,%Inh,[5],0%
same,%Inh,[6],10%
same,%Inh,[7]; 1 µM,31% and 0%
same,%Inh,[8]; 1 µM,25% and 0%
same,%Inh,[9],0%
same,%Inh,[10],0%
same,%Inh,[11]; 1 µM,3% and 0%
same,%Inh,[12]; 1 µM,92% and 79%
same,%Inh,[13]; 1 µM,67% and 7%
same,%Inh,[14]; 1 µM,47% and 46%
same,%Inh,[15]; 1 µM,60% and 11%
same,%Inh,[16]; 1 µM,37% and 26%
same,%Inh,[17]; 1 µM,0% and 18%
same,%Inh,[18],0%
same,%Inh,[19]; 1 µM,46% and 0%
same,%Inh,[20]; 1 µM,0% and 10%
O=C(Nc1cccc(-c2nn3ncccc3c2-c2ccnc(Nc3cccc(C(F)(F)F)c3)n2)c1)c1c(F)cccc1F [GSK299495],%Inh,[1],0%
same,%Inh,[2],8%
same,%Inh,[3],0%
same,%Inh,[4]; [21],11%
same,%Inh,[5],54%
same,%Inh,[6],49%
same,%Inh,[7],29%
same,%Inh,[8],0%
same,%Inh,[9],14%
same,%Inh,[10],9%
same,%Inh,[11],30%
same,%Inh,[12],92.1%
same,%Inh,[13],56%
same,%Inh,[14],98.4%
same,%Inh,[15],0%
same,%Inh,[16],0%
same,%Inh,[17],7%
same,%Inh,[18],18%
same,%Inh,[19],0%
same,%Inh,[20],0%
O=c1cc(N2CCOCC2)nc2n(Cc3cccc(Cl)c3Cl)c(C3CC3)nn12 [GSK2358994],%Inh,[1],0%
same,%Inh,[2],11%
same,%Inh,[3],6%
same,%Inh,[4]; 1 µM,0%
same,%Inh,[5],0%
same,%Inh,[6],9%
same,%Inh,[7],0%
same,%Inh,[8],0%
same,%Inh,[9],7%
same,%Inh,[10],3%
same,%Inh,[11],33%
same,%Inh,[12],0%
same,%Inh,[13],9%
same,%Inh,[14],0%
same,%Inh,[15],0%
same,%Inh,[16],11%
same,%Inh,[17],0%
same,%Inh,[18],0%
same,%Inh,[19],0%
same,%Inh,[20],13%
Fc1ccc(-c2nn3c(OCC(F)(F)F)cccc3c2-c2ccncc2)cc1 [GW514784],%Inh,[1],24%
same,%Inh,[2],3%
same,%Inh,[3],0%
same,%Inh,[4]; [21],11%
same,%Inh,[5],0%
same,%Inh,[6],13%
same,%Inh,[7],16%
same,%Inh,[8],0%
same,%Inh,[9],6%
same,%Inh,[10],1%
same,%Inh,[11],0%
same,%Inh,[12],59%
same,%Inh,[13],29%
same,%Inh,[14],37%
same,%Inh,[15],0%
same,%Inh,[16],0%
same,%Inh,[17],6%
same,%Inh,[18],9%
same,%Inh,[19],0%
same,%Inh,[20],0%
Cc1c2ccc(N(C)c3ccnc(Nc4cccc(S(N)(=O)=O)c4)n3)cc2nn1Cc1ccccc1.Cl.Cl [GW787226],%Inh,[1],15%
same,%Inh,[2],21%
same,%Inh,[3],0%
same,%Inh,[4]; [21],19%
same,%Inh,[5],0%
same,%Inh,[6],39%
same,%Inh,[7],12%
same,%Inh,[8],20%
same,%Inh,[9],7%
same,%Inh,[10],0%
same,%Inh,[11],98.9%
same,%Inh,[12],0%
same,%Inh,[13],0%
same,%Inh,[14],0%
same,%Inh,[15],0%
same,%Inh,[16],0%
same,%Inh,[17],0%
same,%Inh,[18],0%
same,%Inh,[19],12%
same,%Inh,[20],3%
Cn1ccc2ncnc(Oc3ccc(NC(=O)Nc4ccncc4)c(Cl)c3)c21,%Inh,[1],0%
same,%Inh,[2],14%
same,%Inh,[3],0%
same,%Inh,[4]; [21],16%
same,%Inh,[5],0%
same,%Inh,[6],0%
same,%Inh,[7],0%
same,%Inh,[8],2%
same,%Inh,[9],6%
same,%Inh,[10],1%
same,%Inh,[11],0%
same,%Inh,[12],15%
same,%Inh,[13],0%
same,%Inh,[14],0%
same,%Inh,[15],0%
same,%Inh,[16],0%
same,%Inh,[17],5%
same,%Inh,[18],0%
same,%Inh,[19],0%
same,%Inh,[20],1%
N#Cc1c(N2CCOCC2)sc(-c2ccn[nH]2)c1-c1ccc(Cl)cc1,%Inh,[1],11%
same,%Inh,[2],0%
same,%Inh,[3],16%
same,%Inh,[4]; [21],27%
same,%Inh,[5],5%
same,%Inh,[6],7%
same,%Inh,[7],14%
same,%Inh,[8],0%
same,%Inh,[9],15%
same,%Inh,[10],12%
same,%Inh,[11],38%
same,%Inh,[12],0%
same,%Inh,[13],22%
same,%Inh,[14],11%
same,%Inh,[15],0%
same,%Inh,[16],24%
same,%Inh,[17],0%
same,%Inh,[18],0%
same,%Inh,[19],0%
same,%Inh,[20],5%
CNc1ncnc2[nH]ncc12 [SKF-18355],%Inh,[1],11%
same,%Inh,[2],0%
same,%Inh,[3],0%
same,%Inh,[4]; [21],0%
same,%Inh,[5],0%
same,%Inh,[6],29%
same,%Inh,[7],0%
same,%Inh,[8],0%
same,%Inh,[9],0%
same,%Inh,[10],0%
same,%Inh,[11],0%
same,%Inh,[12],17%
same,%Inh,[13],22%
same,%Inh,[14],4%
same,%Inh,[15],0%
same,%Inh,[16],0%
same,%Inh,[17],0%
same,%Inh,[18],0%
same,%Inh,[19],0%
same,%Inh,[20],14%
CCc1nc(-c2cccc(C)c2)c(-c2ccnc(NCc3ccccc3)c2)s1,%Inh,[1],0%
same,%Inh,[2],0%
same,%Inh,[3],0%
same,%Inh,[4]; [21],17%
same,%Inh,[5],4%
same,%Inh,[6],11%
same,%Inh,[7],15%
same,%Inh,[8],6%
same,%Inh,[9],0%
same,%Inh,[10],3%
same,%Inh,[11],5%
same,%Inh,[12],22%
same,%Inh,[13],2%
same,%Inh,[14],3%
same,%Inh,[15],0%
same,%Inh,[16],11%
same,%Inh,[17],0%
same,%Inh,[18],5%
same,%Inh,[19],3%
same,%Inh,[20],0%
